# Screens (PubChem BioAssay)
# Hits are enriched below; roughly 4.8% of the tested compounds scored in any of these assays.
# S2 tox = Viability Counterscreen for Primary qHTS for Inhibitors of ATXN expression; Potency, µM (doses to about 56.7 µM), hits mostly cytotoxic; S2 cells (HEK-293 line with an ATXN2-luciferase reporter) viability, CellTiter-Fluor protease fluorescence, 24 h; 400,000 tested, 0.49% active; also: potency is read from the fitted curve at half-maximal effect; nearly all actives have a fitted effect of over 40% in size
# TGFb SMAD3 inh = qHTS for Inhibitors of TGF-b; Potency, µM (highest dose often 46.1 µM), without a hit: at the top dose activity, negative = inhibition, hits mostly inhibitors; 410,000 tested, 1.2% active; AID 588855, 2011; HepG2 CAGA-GFP TGF-b/SMAD3 reporter, GFP fluorescence, 18 h; TGF-beta stimulated, 500 pg/mL final; also: potency is read from the fitted curve at half-maximal effect; % is scaled to controls: 0 for no effect and ±100 for the full control effect; nearly all actives have a fitted effect of over 65% in size
#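 TGF-beta reporter screen: HEPG2 CAGA-GFP, 1% FBS, 500 pg/mL TGF-beta final, 18 h; per-cell GFP summed per well; curves fitted and categorized by class.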
# HepG2 viability = qHTS for Inhibitors of TGF-b: Cytotox Counterscreen; HepG2 CAGA-GFP viability, ATP luminescence, 18 h; 410,000 tested, 0.76% active; Potency, µM (top dose mostly 46.1 µM), for the others: at the top dose activity change, negative = cytotoxicity, hits mostly cytotoxic; also: potency is read from the fitted curve at half-maximal effect
#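 CellTiter-Glo luminescence gave cytotoxicity after 18 hours at 37 degrees C. The cells were HepG2 CAGA-GFP in 1% FBS DMEM, stimulated with 500 pg/mL TGF-beta after compound addition. %Activity was normalised to no-cell wells (complete cell-killing) and DMSO (no toxicity), and curves were fitted and classified.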
# DRD3 antagonist = qHTS of D3 Dopamine Receptor Antagonist: qHTS. D(3) dopamine receptor (Homo sapiens), P35462. D3R cells, DiscoveRx beta-arrestin luminescence, antagonist mode; active compounds read low. max response, negative = inhibition, %. 360,000 tested, 2.5% active. AID 652054, 2013; in the data active = max response below about -50%; inconclusive = no clear call, values can overlap the other calls; also: % is scaled to controls: 0 for no effect and ±100 for the full control effect
# Target sequence (P35462 whole entry, looked up): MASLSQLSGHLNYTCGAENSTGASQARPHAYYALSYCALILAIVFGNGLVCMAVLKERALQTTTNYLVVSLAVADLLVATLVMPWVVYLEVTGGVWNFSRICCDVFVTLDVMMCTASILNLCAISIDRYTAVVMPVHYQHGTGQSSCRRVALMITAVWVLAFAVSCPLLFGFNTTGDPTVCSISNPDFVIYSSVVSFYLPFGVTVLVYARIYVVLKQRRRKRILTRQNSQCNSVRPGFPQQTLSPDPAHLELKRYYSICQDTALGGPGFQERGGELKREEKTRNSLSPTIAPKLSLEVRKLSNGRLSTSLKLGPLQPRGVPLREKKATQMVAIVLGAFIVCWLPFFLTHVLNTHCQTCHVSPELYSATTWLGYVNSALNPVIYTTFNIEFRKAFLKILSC
#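 Cells expressing the human receptor were seeded at 1500 cells/well, incubated overnight at 37 degrees C in 5% CO2, then exposed to library compounds with dopamine controls for 90 minutes at 37 degrees C before luminescent detection.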
# ATXN2 expr inh = Primary qHTS for Inhibitors of ATXN expression; HEK-293 ATXN2-luciferase reporter, luminescence, 24 h; Potency, µM (doses to about 57 µM), for inactives: at the top dose activity change, negative = inhibition, hits mostly inhibitors; 360,000 tested, 0.72% active; also: potency is read from the fitted curve at half-maximal effect; % is scaled to controls: 0 for no effect and ±100 for the full control effect; nearly all actives have a fitted effect of over 55% in size
#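 ATXN2-luciferase reporter cells (luciferase flanked by upstream and downstream ATXN2 gene portions) were treated 24 h at 37 °C with compounds at up to 57 uM. SteadyGlo luminescence gave expression; GF-AFC fluorescence gave viability.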
# D3 ag = qHTS of D3 Dopamine Receptor Agonist: qHTS. D3R DiscoveRx beta-arrestin cells, luminescence, 90 min. AID 652048, 2013. 410,000 tested, 0.58% active. D(3) dopamine receptor (Homo sapiens), P35462. max activation, %; in the data active = max activation above about 30%; also: 0% is about no effect
#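 Cells at 1500/well, incubated overnight, then treated with pinned compounds (dopamine as control) for 90 min at 37 degrees C. DiscoveRx reagent added for 30 - 60 minutes at room temperature; luminescence read.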
# An asterisk follows results filed as active; i = inactive; u = inconclusive; x = not tested or not shown. Unless noted, calls follow the shape of the dose curve; as a rule, active = well fitted curve in the direction sought with a large enough effect; inconclusive = small, poorly fitted or top-dose-only effect, or another doubt; inactive = no such curve, though single readings can be large; an effect the other way counts as inactive or inconclusive.
SMILES,S2 tox,TGFb SMAD3 inh,HepG2 viability,DRD3 antagonist,ATXN2 expr inh,D3 ag
CC(C)(C)OC(=O)[C@H]1[C@H](c2ccc([N+](=O)[O-])cc2)C2(C(=O)c3ccccc3C2=O)C2c3ccccc3C=NN21 (some centres not stated),u,u,-25.0%,-58.9*,-18.4%,-9.9
Cc1c(Br)cc(C(=O)OC2CCN(C)CC2)c(C)c1C,i,-4.9%,-41.3%,-88.0*,-28.0%,-20.7
CCCCNc1c(-c2ccc(OC)c(Sc3ccc(OC)cc3)c2)nc2cnccn12,x,u,-24.3%,94.0,u,62.1*
COc1ccc(CCNC(=O)c2ccc3c(c2)ncn3-c2ccc(C(C)C)cc2)cc1OC,u,u,-37.7%,x,25.1µM*,3.2
NC(N)=N/N=C/c1cccc([N+](=O)[O-])c1O,i,-0.7%,-1.5%,-14.5,-30.1%,-14.3
c1ccc(-c2noc(-c3ccc4ccccc4c3)n2)nc1,i,0.0%,-57.5%,21.4,2.24µM*,-2.3
C1=C(c2ccc3c(c2)CN(Cc2cccn2-c2ncccn2)CCO3)Cc2ccccc21,i,x,x,x,x,x
NS(=O)(=O)c1ccc(N2CCN(S(=O)(=O)Cc3ccccc3)CC2)nc1,i,0.4%,2.5%,-7.1,-4.8%,-1.6
CC(C)[C@@H]1CN=C(N)N1C[C@@H]1CCCN1C[C@H](C)N1C[C@@H](Cc2ccccc2)N(CCc2ccc(Cl)c(Cl)c2)C1=N,i,5.1%,-16.1%,-59.5*,-2.8%,-19.7
Cc1ccnc(NC(=S)NC(=O)/C=C/c2ccco2)c1,i,-10.3%,-2.5%,-51.0*,27.0%,2.1
Cc1ccc(N=c2ssnc2Cl)cc1,i,u,-43.6%,-26.5,-16.3%,14.7
O=C1CC(c2nc3ccccc3n2CCCOc2ccccc2)CN1c1ccc(F)cc1 (configuration not stated),25.1µM*,-26.6%,-20.6%,x,-28.7%,-20.6
CN(C)CCSc1nc(O)c(-c2ccccc2)c(=O)n1-c1ccccc1,i,-6.3%,20.0%,0.6,9.5%,-1.6
COc1ccccc1N1CCN(C2CCCN(C(=O)c3cc(C(C)C)on3)C2)CC1 (configuration not stated),i,-13.2%,-24.9%,-61.9*,x,-2.5
CCOC(=O)C1CCN(CCCSc2ccc(C)cc2)CC1,i,-4.0%,-14.3%,-86.7*,-7.9%,-21.2
Nc1ccc(C(=O)c2cccs2)cn1,i,-4.5%,7.5%,-15.8,x,-3.9
CCn1c(NC(=O)C2CCCCC2)nc2ccccc21,i,0.0%,-13.2%,0.2,-10.0%,-2.8
Cc1ccc(Cl)cc1N1CCN(C(=O)c2sc3nc4n(c(=O)c3c2C)CCC4)CC1,x,-7.1%,-0.8%,x,x,0.9
CN1/C(=C/C=C/c2n(C)c3cc([N+](=O)[O-])c([N+](=O)[O-])cc3[n+]2C)C(C)(C)c2ccccc21,x,u,-44.3%,-57.2*,x,-8.7
CC(=O)C1CCC2C3CC(C)=C4CC(O)CCC4(C)C3CCC12C (configuration not stated),i,-0.7%,-10.3%,-4.6,-10.2%,65.4*
Cc1cccc(Cn2c(SCc3ccc(C(=O)N4CCCCCC4)cc3)nc3ccncc32)c1,x,12.6µM*,-38.1%,x,x,-9.7
